# In PMC10812921, “Transcriptional Coactivator BOB1 (OBF1, OCA-B) Modulates the Specificity of DNA Recognition by the POU-Domain Factors OCT1 and OCT2 in a Monomeric Configuration”:
# Biological target: POU1 (OCT1 POU domain) (human, UniProt P14859 260-458)
# Test: EMSA-SELEX-seq; no BOB1; 20 mM Tris-HCl pH 7.6, 140 mM NaCl, 10% glycerol, 0.5 mM EDTA, 0.05% Triton X-100, 0.1 mg/mL BSA, 0.1 mg/mL poly(dI-dC), 5 mM DTT, room temperature, 20 min; high values mean tight binding
# Conditions: protein: recombinant; dsDNA, one strand shown
# Summary of the method: (§1)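 Tagged POU-domain proteins were expressed in E. coli BL21, purified under denaturing conditions and renatured. Then 30 ng was mixed with 300 ng of a PCR-amplified double-stranded random 35-nt library, with or without 28 ng coactivator protein, in 20 μL Tris–HCl pH 7.6 binding buffer for 20 min at RT. Complex bands were cut from native 6% PAGE, eluted and PCR-amplified over four rounds, then Illumina-sequenced. Binding preference is the percentage of sequenced 8-mers matching a motif pattern.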
# POU1 (OCT1 POU domain), sequence (P14859 260-458): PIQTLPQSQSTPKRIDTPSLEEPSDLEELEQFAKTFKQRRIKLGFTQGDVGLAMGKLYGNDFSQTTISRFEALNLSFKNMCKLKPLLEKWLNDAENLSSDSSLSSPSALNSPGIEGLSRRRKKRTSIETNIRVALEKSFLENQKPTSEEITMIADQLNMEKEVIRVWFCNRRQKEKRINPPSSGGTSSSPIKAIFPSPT
row,Sequence,binding signal
1,AGATTAAC,0.0885 % of ANNNNAAN 8-mers
2,AAAAAAAT,0.13 % of ANNNNAAN 8-mers
3,AGCCTAAG,0.0183 % of ANNNNAAN 8-mers
4,AAATTAAA,0.328 % of ANNNNAAN 8-mers
5,AACACAAC,0.016 % of ANNNNAAN 8-mers
6,ATAACAAA,0.098 % of ANNNNAAN 8-mers
7,ATATTAAG,0.196 % of ANNNNAAN 8-mers
8,ACACAAAA,0.0454 % of ANNNNAAN 8-mers
9,ATAGGAAT,0.098 % of ANNNNAAN 8-mers
10,AGTACAAT,0.0416 % of ANNNNAAN 8-mers
11,AGGTTAAA,0.0545 % of ANNNNAAN 8-mers
12,ACTAGAAG,0.0229 % of ANNNNAAN 8-mers
13,AGTTGAAT,0.0927 % of ANNNNAAN 8-mers
14,ACCATAAA,0.0625 % of ANNNNAAN 8-mers
15,AGGCCAAG,0.0271 % of ANNNNAAN 8-mers
16,ATCACAAA,0.0332 % of ANNNNAAN 8-mers
17,AACCAAAG,0.0336 % of ANNNNAAN 8-mers
18,ACCGGAAT,0.0412 % of ANNNNAAN 8-mers
19,AATGGAAC,0.0439 % of ANNNNAAN 8-mers
20,ATAAAAAG,0.0915 % of ANNNNAAN 8-mers

row,Sequence,binding signal
1,AGCGCAAC,0.0103 % of ANNNNAAN 8-mers
2,AGGGCAAA,0.0568 % of ANNNNAAN 8-mers
3,ACGTTAAA,0.0412 % of ANNNNAAN 8-mers
4,AAACCAAG,0.0233 % of ANNNNAAN 8-mers
5,ATCTTAAC,0.0351 % of ANNNNAAN 8-mers
6,ACCGCAAA,0.0179 % of ANNNNAAN 8-mers
7,AGGGTAAG,0.0503 % of ANNNNAAN 8-mers
8,AAGTTAAT,0.165 % of ANNNNAAN 8-mers
9,ACAAGAAG,0.0347 % of ANNNNAAN 8-mers
10,AATTTAAT,0.306 % of ANNNNAAN 8-mers
11,ATCCTAAA,0.0267 % of ANNNNAAN 8-mers
12,ATACCAAG,0.0252 % of ANNNNAAN 8-mers
13,AACTAAAA,0.0431 % of ANNNNAAN 8-mers
14,AGCTAAAC,0.0187 % of ANNNNAAN 8-mers
15,ATTTCAAT,0.238 % of ANNNNAAN 8-mers
16,AAGTAAAA,0.108 % of ANNNNAAN 8-mers
17,ATCCTAAT,0.0614 % of ANNNNAAN 8-mers
18,AGGCTAAA,0.0381 % of ANNNNAAN 8-mers
19,ATCATAAG,0.0496 % of ANNNNAAN 8-mers

# Biological target: T1, POU2 (OCT2 POU domain) (human, UniProt P09086 175-386)
# T1 sequence: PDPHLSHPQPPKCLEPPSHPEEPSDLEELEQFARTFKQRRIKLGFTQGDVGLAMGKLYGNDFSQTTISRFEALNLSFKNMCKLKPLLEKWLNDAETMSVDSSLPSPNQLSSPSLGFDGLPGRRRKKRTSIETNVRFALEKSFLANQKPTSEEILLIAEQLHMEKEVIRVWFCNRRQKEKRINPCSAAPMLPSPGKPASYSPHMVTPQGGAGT
# Test: as above
# Conditions: protein: recombinant; dsDNA, one strand shown
# Summary of the method: as §1
row,Sequence,binding signal
1,AGATTAAC,0.0863 % of ANNNNAAN 8-mers
2,AAAAAAAT,0.12 % of ANNNNAAN 8-mers
3,AGCCTAAG,0.0207 % of ANNNNAAN 8-mers
4,AAATTAAA,0.349 % of ANNNNAAN 8-mers
5,AACACAAC,0.019 % of ANNNNAAN 8-mers
6,ATAACAAA,0.0909 % of ANNNNAAN 8-mers
7,ATATTAAG,0.214 % of ANNNNAAN 8-mers
8,ACACAAAA,0.0374 % of ANNNNAAN 8-mers
9,ATAGGAAT,0.132 % of ANNNNAAN 8-mers
10,AGTACAAT,0.0426 % of ANNNNAAN 8-mers
11,AGGTTAAA,0.0731 % of ANNNNAAN 8-mers
12,ACTAGAAG,0.0316 % of ANNNNAAN 8-mers
13,AGTTGAAT,0.119 % of ANNNNAAN 8-mers
14,ACCATAAA,0.0662 % of ANNNNAAN 8-mers
15,AGGCCAAG,0.0334 % of ANNNNAAN 8-mers
16,ATCACAAA,0.0374 % of ANNNNAAN 8-mers
17,AACCAAAG,0.038 % of ANNNNAAN 8-mers
18,ACCGGAAT,0.0489 % of ANNNNAAN 8-mers
19,AATGGAAC,0.0466 % of ANNNNAAN 8-mers
